Values without a mark were called inactive. The source made the active and inactive calls.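 Rule for the calls: active = inhibition above the hit cutoff set in the earlier primary screen (cut at about 27% in these data); inactive = the rest.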
Each compound was assayed against Protein phosphatase methylesterase 1 (Homo sapiens) (UniProt Q9Y570) (assay: human PME-1 methylesterase inhibition confirmation – biochemical, fluorescence polarization, FP-Rh probe, triplicate (AID 2171;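 note: 0% = enzyme with DMSO and 100% = wells lacking PME-1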)). Details: recombinant PME-1, FP-Rh probe fluorescence polarization; at 5.9 µM; hits give high values.
Chain of Protein phosphatase methylesterase 1 (Homo sapiens) (Q9Y570 whole entry, looked up): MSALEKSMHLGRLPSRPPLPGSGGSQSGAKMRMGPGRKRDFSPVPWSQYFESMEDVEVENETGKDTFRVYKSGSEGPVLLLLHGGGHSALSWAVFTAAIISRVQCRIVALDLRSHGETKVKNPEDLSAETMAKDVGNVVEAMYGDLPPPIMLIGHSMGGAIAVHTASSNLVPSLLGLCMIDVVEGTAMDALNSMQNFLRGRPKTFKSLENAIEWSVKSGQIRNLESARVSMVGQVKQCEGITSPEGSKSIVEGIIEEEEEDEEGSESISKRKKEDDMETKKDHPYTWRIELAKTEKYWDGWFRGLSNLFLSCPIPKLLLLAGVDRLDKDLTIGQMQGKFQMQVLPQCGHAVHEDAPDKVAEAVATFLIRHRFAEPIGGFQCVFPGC

| SMILES | inhibition |
| --- | --- |
| Nc1ccc2nc(-c3cccc(-c4nc5ccc(N)cc5[nH]4)c3)[nH]c2c1 | 94.1% (active) |
| CCC(=Nc1ccc(N)cc1)C1=C(O)C(C(=O)OC)C(C)(C)CC1=O (stereo unspecified) | 2.34% |
| CC1=C([N+](=O)[O-])C(c2cccc(Br)c2)C2=C(N1)c1ccccc1C2=O (stereo unspecified) | 11.9% |
| O=C(N/N=C/c1ccc(O)cc1)c1cccc(N/N=C/c2ccc(O)cc2)c1 | 18.8% |
| S=C(NCc1ccccc1)NCc1cccc(CNC(=S)NCc2ccccc2)c1 | 3.07% |
| O=C(N/N=C/c1c[nH]c2ccccc12)c1sc2ccccc2c1Cl | 21.7% |
| C/C(=N\Nc1ccccc1C(=O)O)c1ccncc1 | 1.32% |
| COc1ccc(NC(=O)C2CCN(C(=O)c3cccs3)CC2)cc1OC | 5.2% |
| CCn1c(CSc2nnc3ccccn23)nc2cc(C(=O)O)ccc21 | 59% (active) |
| C/C(=N/Nc1nc(-c2ccccc2F)nc2ccccc12)c1ccccc1O | 3.91% |
| Cn1c(=O)c(NCCc2ccccc2)c2c3c(cccc31)C(=O)c1ccccc1-2 | 177% (active) |
| Cc1nn(-c2ccccc2)c2sc(-c3n[nH]c(=S)o3)cc12 | 43.8% (active) |
| CCCC(=O)NC(c1ccccc1Cl)c1c(O)ccc2ccccc12 (stereo unspecified) | 58.5% (active) |
| COc1ccc(-c2cc(-c3ccc(C)cc3)n[nH]2)c(O)c1 | 37.7% (active) |
| CCOc1cccc(/C=N/NC(=S)Nc2cc(S(=O)(=O)N3CCOCC3)ccc2N2CCOCC2)c1O | 25.1% |
| CCCCn1c(NC(=O)c2ccccc2Cl)c(C#N)c2nc3ccccc3nc21 | 19.9% |

— PubChem BioAssay
